Compounds without any hit were thinned out: in the full panel of roughly 83,000, 20% have a hit.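 Cell lines were cultured in 96-well plates, exposed to a single compound concentration, and assessed for percent growth 48 hours later.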 Active and inactive are the calls of the source.

For this experiment, the system named is SNB-19 CNS. Briefly: NCI-60 one-dose screen, 48 h (100 = growth as untreated, 0 = no growth, -100 = all killed). The conditions noted are these: 10 µM unless noted. How it is done: Growth inhibition of the SNB-19 human tumor cell line is measured as a screen for anti-cancer activity. Cells are grown in 96 well plates and exposed to the test compound for 48 hours. Compounds are tested at a single concentration, which is 10^-5 M for most compounds. The reported endpoint is percent growth (GI% or GIPRCNT), where numbers from 0 - 100% represent growth inhibition, and numbers from -100% - 0 represent cell death. For example, a value of 40 represents 60% growth inhibition. A value of 0 means no net growth occurred over the course of the experiment. A value of -40 indicates 40% of cells at the beginning of the experiment died by the end of the experiment. A value of -100 means all cells are dead at the end of the experiment.
NCI-60 Human Tumor Cell Lines Screen was performed using the standard one-dose NCI protocol, which is described in more detail at https://dtp.cancer.gov/discovery_development/nci-60/default.htm.
Compounds with GIPRCNT values below 10 were considered active. Activity score was based on GIPRCNT using the following formula: […]
Score is 0 for GIPRCNT values of 100 or above, 50 for GIPRCNT values of 0, and 100 for GIPRCNT values of -100.
Consider `COc1c(Cl)cc(Cl)c2ccc(C=C3C(=O)NC(=S)NC3=O)nc12`, for which the growth is 99.2% (inactive).

As for `ClCC1(Cn2cnc3c(Cl)nc(Cl)nc32)COC1`, the growth is 88.8% (inactive).

Consider `COc1ccccc1C(C[N+](=O)[O-])c1c(-c2ccccc2)[nH]c2cc(C)ccc12` (stereo not given), for which the growth is 81% (inactive).

Regarding `COc1ccccc1Nc1cc(O)c2c(=O)cc(-c3ccccc3)oc2c1`, the growth is 43.9% (inactive).

For `CC(C)CN(C(=O)c1ccc(Cl)cc1)c1c(N)n(CC(C)C)c(=O)[nH]c1=O`, the growth was 96.6% (inactive).

In the case of `O=C(NCCc1ccccn1)OCc1nc2nc(Cl)nc(N3CCOCC3)c2[nH]1`, the growth is 37.2% (inactive).

Turning to `Cc1nc2sc(C(=O)Nc3cccc(Br)c3)c(N)c2cc1C(=O)c1ccc(C(F)(F)F)cc1`, the growth is 82.3% (inactive).

In the case of `COc1cccc2cc(-c3cc4ccccc4[nH]3)/c(=N/C(=S)Nc3ccc(C)cc3)oc12`, the growth was 52.8% (inactive).

For `COc1ccc(C(=O)c2cc3c(N)c(C(=O)Nc4cccc(Br)c4C)sc3nc2C)cc1`, the growth is 43% (inactive).

Consider `Cc1ccccc1CNc1ccc(N2CCOCC2)cc1`, for which the growth is 101% (inactive).

For `COc1cc2c(cc1[N+](=O)[O-])-c1ccc([N+](=O)[O-])cc1/C2=N/NC(N)=S`, the growth is 58.8% (inactive).

For `CSc1nc(O)c(-c2ccccc2)c(=O)[nH]1`, the growth was 100% (inactive).

With `O=S(=O)(NCCNc1nccc(-c2c(-c3ccc(F)c(O)c3)nc3sccn23)n1)c1ccccc1`, the growth was 113% (inactive).

As to `CC(=O)OCC(=O)[C@@]1(O)CC[C@H]2[C@@H]3CC(=C(Br)Br)C4=CC(=O)CC[C@]4(C)[C@H]3C(=O)C[C@@]21C`, the growth was 92.6% (inactive).

Turning to `CC1=CC[C@@H]2CC[C@]3(C)[C@H](CC[C@@H]4[C@@]5(C)CCCNC(C)(C)[C@@H]5CC[C@]43C)[C@H]2[C@@H]1C`, the growth was 18.1% (inactive).

`Cc1cc(C(=O)Nc2ncnc3nc[nH]c23)no1`: the growth was 96.6% (inactive).

Turning to `CCCCCCC/C=C/[C@H]1O[C@]2(O)C(=O)C=C3C[C@@H](O[C@@H]4O[C@H](CO)[C@@H](O)C(O)[C@@H]4O)C[C@@H]3[C@H]2C=C1C` (stereo not given in full), the growth is 13% (inactive).

As to `Cc1ccccc1-c1cc(Cc2ccc(F)cc2)c(=O)[nH]n1`, the growth is 88.2% (inactive).

Consider `O=C(O)C(/C=C/c1ccco1)=N\Nc1nc(-c2ccc(Cl)cc2)cs1`, for which the growth is 42.5% (inactive).

With `O=C1NC(=S)NC(=O)C1=Cc1cn(Cc2ccccn2)c2ccccc12`, the growth was 53.4% (inactive).

In the case of `C/C(=C(/c1ccccc1)c1ccc(OCC(O)CN2CCOCC2)cc1)c1ccccc1` (stereo not given), the growth was 102% (inactive).

`C#CCNC(=O)[C@H](Cc1ccccc1)NC(=O)[C@]12CC[C@@H](C(=C)C)[C@@H]1[C@H]1CC[C@@H]3[C@@]4(C)Cc5c([nH]c6ccccc56)C(C)(C)[C@@H]4CC[C@@]3(C)[C@]1(C)CC2`: the growth was 90.9% (inactive).

On to `O=C(CCN1CCCC1)Nc1ccc2c(Nc3ccccc3)c3ccccc3nc2c1`, for which the growth is 18.4% (inactive).

With `Clc1ccc(N2N=C(c3cccc(Nc4ccncc4)c3)CC2c2ccccc2)cc1` (stereo not given), the growth was 95.6% (inactive).

On to `CN1C(=O)N(C)C2NC(N/N=C/c3ccccc3)=NC21` (stereo not given), for which the growth is 102% (inactive).

On to `CCCCCCCCCCN=C(N)N=C(N)N`, for which the growth is 38.7% (inactive).

Regarding `CCC(=O)c1ccc(O)c(OC)c1`, the growth was 95.9% (inactive).

Take `O=C(N/N=C/c1cccc(O)c1)c1ccccc1Nc1cccc(C(F)(F)F)c1`: the growth is 88.1% (inactive).

Take `COc1cc(/C=C2\C(=O)N(Cc3ccc(Cl)cc3)c3ccccc32)cc(OC)c1OC`: the growth was 50.3% (inactive).

In the case of `COc1ccc(/C(C)=N/NC(=O)CSc2nc3ccccc3c(=O)n2Cc2ccc(S(N)(=O)=O)cc2)c(OC)c1`, the growth is 95.5% (inactive).

As for `C=C1C(=O)O[C@H]2[C@H]1CC/C(CNC(=O)/C=C/c1ccccc1F)=C\CC[C@@]1(C)O[C@@H]21`, the growth was 56.4% (inactive).

Take `C=C(C)[C@@H]1CC[C@]2(C(=O)NCC(=O)OC)CC[C@]3(C)[C@H](CC[C@@H]4[C@@]5(C)Cc6c([nH]c7ccccc67)C(C)(C)[C@@H]5CC[C@]43C)[C@@H]12`: the growth is 82.5% (inactive).

With `CCCc1cc2c(cc1Br)OCO2`, the growth was 106% (inactive).

As for `COc1cc(CCNc2nc3cc(N)cc(N)c3nc2-c2ccccc2)cc(OC)c1`, the growth was 12.9% (inactive).

With `COc1cc2nc(-c3ccc(C(F)(F)F)cc3)cc(OCCN3CCC(O)CC3)c2cc1OC`, the growth is 89% (inactive).

On to `C[C@H]1[C@H](C)CC[C@]2(CO)CC[C@]3(C)C(=CC[C@@H]4[C@@]5(C)CCCNC(C)(C)[C@@H]5CC[C@]43C)[C@H]12`, for which the growth is -64.9% (active).

With `Cn1/c(=N/NC(N)=S)ccc2ccccc21`, the growth is 105% (inactive).

For `CN1CCN(C(=O)[C@]2(C)CC[C@]3(C)CC[C@]4(C)C(=CC(=O)[C@@H]5[C@@]6(C)CCC(=O)NC(C)(C)[C@@H]6CC[C@]54C)[C@@H]3C2)CC1`, the growth was 97.8% (inactive).

As for `CC(C)CCSc1nc(NNC(N)=O)c(C#N)c(-c2ccccc2)n1`, the growth was 99.2% (inactive).

For the compound `COC(=O)N[C@H]1CCc2cc(OC)c(OC)c(OC)c2-c2ccc(SC)c(=O)cc21`, the growth was 31.1% (inactive).

For the origin of these results see PubChem BioAssay (NCI).
